From PubChem
An excerpt weighted towards active compounds, which were near 3.4% of everything screened.
TEAD-YAP block – TEAD-YAP interaction inhibition, primary screen, TEAD-YAP interaction inhibitor project, luminescence, HEK-TIYL cells | AID 1259422, 2018 | 640,000 compounds, 1.4% hits | inhibition, % at 9.12 µM | TEAD-Gal4/YAP UAS-luciferase luminescence; in the data active means inhibition above about 32%;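 further: 0% = median of test compound wells and 100% = reference inhibitor wells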
MITF inh – MITF inhibitors, primary screen, biochemical, AlphaScreen, human; 650,000 compounds, 0.91% hits; AlphaScreen MITF homodimerization, bead proximity signal; inhibition, % at 2.6 µM; in the data active means inhibition above about 50%;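 further: 0% = vehicle wells with protein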
GPR151 activ – activators of human GPR151, primary screen, cell-based, PathHunter beta-arrestin, luminescence; G-protein coupled receptor 151 (Homo sapiens), Q8TDV0; PathHunter beta-arrestin GPR151 cells; activation, % at 11.2 µM; 650,000 compounds, 1% hits; AID 1508602, 2020; in the data active means activation above about 4.9%;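 further: 0% = median of compound wells and 100% = cells with positive control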
Target sequence (Q8TDV0 whole entry, looked up): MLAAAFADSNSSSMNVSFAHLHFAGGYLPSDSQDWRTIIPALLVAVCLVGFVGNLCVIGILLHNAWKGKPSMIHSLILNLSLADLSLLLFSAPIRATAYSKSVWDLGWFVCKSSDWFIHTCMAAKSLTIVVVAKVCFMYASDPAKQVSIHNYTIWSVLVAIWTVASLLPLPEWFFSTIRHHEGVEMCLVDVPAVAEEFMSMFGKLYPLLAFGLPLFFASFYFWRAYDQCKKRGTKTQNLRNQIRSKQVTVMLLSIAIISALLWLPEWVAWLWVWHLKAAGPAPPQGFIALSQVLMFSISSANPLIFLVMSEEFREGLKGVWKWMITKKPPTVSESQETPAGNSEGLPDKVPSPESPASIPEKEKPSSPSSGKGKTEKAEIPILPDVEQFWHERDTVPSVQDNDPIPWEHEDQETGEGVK
FBW7 activator – FBW7 E3 ligase activators, primary screen, biochemical, AlphaScreen, human; 650,000 compounds, 0.13% hits; AlphaScreen FBW7–phospho-cyclin E peptide binding, activator screen; AID 1259310, 2017; F-box/WD repeat-containing protein 7 (Homo sapiens), Q969H0; normalized activity (activation), % at 26.1 µM; in the data active means normalized activity above about 1.9%;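 further: purified mutant Fbw7 with reduced substrate affinity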
Starred values were filed as active, the others as inactive.

SMILES	TEAD-YAP block	MITF inh	GPR151 activ	FBW7 activator
O=C(O)CN1C(=O)/C(=c2\sc3nc4ccccc4n3c2=O)c2ccccc21	-4.6	16.7	-0.3	0.3
CC1=NN(c2cccc3ccccc23)C(=O)C1	8.2	9.9	-1.1	-2.0
O=C(NC1CCCCCC1)c1cccc(N2CCCC2=O)c1	61.3*	-11.5	-1.4	0.1
CN(C(=O)C1CC1)c1ccccc1C(=O)NCc1ccccc1	-0.5	3.7	-0.8	-0.2
COCc1ccc(-c2ccc(OC3CCNCC3)cc2)cc1	37.6*	-5.0	-0.1	-0.1
COc1cc(CC(=O)OCC(=O)c2ccc3c(c2)OCCO3)cc(OC)c1OC	52.2*	-4.7	1.9	0.0
COc1ccc(CNS(=O)(=O)c2ccc3[nH]cc(C(=O)O)c(=O)c3c2)cc1	7.6	24.0	-0.6	0.1
FC(F)(F)c1ccc(Cn2cnc3c(NCc4nc5ccccc5[nH]4)nc(Nc4ccccc4)nc32)cc1	40.7*	5.2	2.9	0.1
COc1ccc(NC(=O)NCc2noc3ccccc23)c(OC)c1	2.9	-6.0	0.9	-0.2
CC(=O)Nc1ccc2nc(-c3ccc(OC(C)=O)cc3)sc2c1	78.1*	-4.0	-0.4	-0.2
CCOc1ccc(CN2CCNC(=O)C2CC(=O)N(CC)Cc2ccncc2)cc1 (stereo not drawn)	13.3	-0.4	-0.2	-0.1
O=Cc1ccccc1OCC(=O)Nc1ccccc1	32.5*	14.8	-3.1	1.0
c1coc(-c2nnc(-c3cc4c(s3)CCCC4)o2)c1	54.1*	-6.5	-7.7	0.0
C1COCCNCCOCCN1	17.4	-69.7	-0.3	0.0
NC(=O)C(C(=O)/C=C/c1ccc(Cl)cc1)=C1SCCS1	44.3*	-17.9	2.7	-0.2
O=[N+]([O-])c1ccccc1CN1CCCCCCC1	-2.3	24.3	-1.2	0.0
CN1CCN(CC(=O)N/N=C\c2ccccc2O)CC1	6.1	-1.2	0.2	-0.1
CCOC(=O)c1c(NC(=O)CN(C)C)sc(C)c1C	6.0	5.4	0.2	0.2
COc1ccccc1C(C)Nc1ncccc1C(=O)O (stereo not drawn)	0.9	3.5	1.4	0.1
CC(=O)Nc1ccc(NC(=O)C2CCN(c3nc4ccccc4s3)CC2)cc1	36.1*	42.7	-2.1	-0.1
Cc1cc(C)c2nc(N3CCC(C(=O)NCc4cccs4)CC3)sc2c1	2.2	11.7	-0.1	0.0
CCOC(=O)C1=C(C)OC(N)=C(C#N)C1c1ccc(OC)c(OC)c1 (stereo not drawn)	-0.6	-0.4	-0.1	-0.1
O=[N+]([O-])c1ccc(N/N=C/c2cccc(O)c2O)c(S(=O)(=O)N2CCOCC2)c1	-19.3	-35.5	-0.4	-0.7
O=C(NCCc1ccccc1)c1ccccc1Br	33.7*	5.2	-1.1	0.0
CCn1cc(/C=C/C(=O)c2ccc(O)cc2)c(C)n1	86.1*	6.8	-0.1	-0.1
SMILES	TEAD-YAP block	MITF inh	GPR151 activ	FBW7 activator
CN1CCN(Cc2cc(Cl)c(O)c3ncccc23)CC1	90.2*	97.9*	0.8	-0.8
Cc1ccc(Cn2c(NCCO)nc3c2c(=O)n(C)c(=O)n3C)cc1	42.0*	-6.4	-0.1	0.0
Cc1cc2cc(CNS(=O)(=O)c3ccc(Br)cc3)ccc2[nH]1	-2.9	-16.7	1.4	0.3
CC(C)(O)C#Cc1ccc(C(=O)Nc2ccc(OC(F)(F)F)cc2)cc1	19.7	-8.4	2.0	0.0
Cc1nc2ccccn2c1C(=O)N/N=C/c1c(O)ccc2ccccc12	71.2*	30.0	-1.4	-1.3
C=CCn1c(=NC(=O)c2cc3ccccc3oc2=O)sc2cc(S(N)(=O)=O)ccc21	-40.9	-2.9	-1.5	0.0
CCCCNc1ncnc2c1cnn2-c1ccc(Cl)cc1	-53.8	0.2	0.8	-0.2
CCC(=O)Nc1ccc(-c2cn3ccccc3n2)cc1	39.6*	2.8	-5.1	0.0
Cc1c(C(=O)N2CCN(c3cccc(Cl)c3)CC2)sc2ncnc(N3CCCCC3C)c12 (stereo not drawn)	-13.0	9.7	-1.0	-0.3
CCOC(=O)COc1ccc(/C=C(\C#N)C(=O)NCC2CCCO2)cc1OCC (stereo not drawn)	12.8	2.5	1.5	-0.1
Cc1ccn2cc(-c3ccc4ccccc4c3)nc2c1	63.1*	-4.8	-5.8	0.1
O=C(O)CSc1nc2ccccc2n1CC(=O)N1CCOCC1	12.3	16.5	-0.6	0.1
O=C(NNc1ccc(C(F)(F)F)cc1[N+](=O)[O-])C(F)(F)F	8.9	22.7	0.0	2.5*
